The source of these data is PubChem BioAssay (NCI).

This is part of a sample that, as a whole, favours compounds with a hit. Of some 83,000 tested, about 20% had one in any assay.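 48-hour exposure, single concentration, 96-well plates; percent growth endpoint where 0 means no net growth. Active: below 10.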 Unmarked numbers belong to inactive results. Activity calls are given as the source filed them.

The assay deals with IGROV1 ovarian. As to the kind of experiment: NCI-60 one-dose screen, 48 h (100 = growth as untreated, 0 = no growth, -100 = all killed). The note with it: 10 µM unless noted. As for the experimental part: Growth inhibition of the IGROV1 human tumor cell line is measured as a screen for anti-cancer activity. Cells are grown in 96 well plates and exposed to the test compound for 48 hours. Compounds are tested at a single concentration, which is 10^-5 M for most compounds. The reported endpoint is percent growth (GI% or GIPRCNT), where numbers from 0 - 100% represent growth inhibition, and numbers from -100% - 0 represent cell death. For example, a value of 40 represents 60% growth inhibition. A value of 0 means no net growth occurred over the course of the experiment. A value of -40 indicates 40% of cells at the beginning of the experiment died by the end of the experiment. A value of -100 means all cells are dead at the end of the experiment.
NCI-60 Human Tumor Cell Lines Screen was performed using the standard one-dose NCI protocol, which is described in more detail at https://dtp.cancer.gov/discovery_development/nci-60/default.htm.
Compounds with GIPRCNT values below 10 were considered active. Activity score was based on GIPRCNT using the following formula: […]
Score is 0 for GIPRCNT values of 100 or above, 50 for GIPRCNT values of 0, and 100 for GIPRCNT values of -100.
Turning to `COC(=O)[C@H]1Cc2c([nH]c3ccccc23)[C@H](c2ccc3c(c2)OCO3)N1`, the growth is 90.6%.
With `Cc1nc2c(c(-c3ccccc3)n1)Cc1c(ccc3ccccc13)O2` the figure was 118%; with `CCN1C(=O)N(CC)C2C1NC(=S)N2/N=C/C=C/c1cccs1` (stereo not given), 24.5%; with `OC1CSSC1Cn1cnc2c(Nc3ccc(F)c(Cl)c3)ncnc21` (stereo not given), 93.2%.
With `CCCN1C2CCC1/C(=C\c1ccc(OC)cc1)C(=O)/C2=C/c1ccc(OC)cc1` the figure was 82.2%.
With `Cn1ccnc1C(=O)/C=C/c1ccc(CC(=O)Nc2cc(F)c(F)c(F)c2)cc1` the figure was 29%; with `CCCC1Cc2cc(-n3nc(C)c4c3CC(C)(C)CC4=O)cc(NC3CCC(O)CC3)c2C(=O)N1` (stereo not given), 24.7%; with `COc1cc(/C=C2\C(=O)N(CCOc3cc(O)c4c(=O)cc(-c5ccccc5)oc4c3)c3ccccc32)cc(OC)c1O`, 74.4%.
Consider `Oc1cccc(-c2nc(-c3n[nH]c(=S)n3-c3ccccc3)cc3c2[nH]c2ccccc23)c1`, for which the growth was 24%.
With `Nc1ncc(-c2ccc3ncnc(N4CCc5cc(F)c(Cl)cc54)c3c2)cc1C=O` the figure was -35.9% (active); with `CN1CCN(Cc2ccc(NC(=O)c3cncc(C#Cc4c(N)ncc5cc(F)ccc45)c3)cc2C(F)(F)F)CC1`, 15.1%.
In the case of `NCCCCCNc1noc(Cc2c[nH]c3cc(Br)ccc23)n1`, the growth is 34.5%.
With `O=[N+]([O-])c1ccc(N/N=C\c2cc(Cl)ccc2O)nc1` the figure was 30.4%.
With `Cn1cc(-c2nc(-c3c[nH]c4c(Cl)nccc34)cs2)c2ccccc21` the figure was 105%; with `C=CCn1c(SCC(=O)Nc2ccc(C(=O)/C=C/c3cc(OC)c(OC)c(OC)c3)cc2)nnc1-c1cc(-c2ccc(S(N)(=O)=O)cc2)nc2ccccc12`, 80.4%; with `COC(=O)c1c(C)nc(C)c2c1C(=O)C(Br)=C(NCCN1CCOCC1)C2=O`, 96.2%.
With `CC(=O)O[C@H]1CC[C@@]2(C)C(=CC[C@@H]3[C@@H]2CC[C@]2(C)C(Cl)=C(c4nc5ccc(Cl)cn5c4NC(C)(C)C)C[C@@H]32)C1` the figure was 87.9%.
Regarding `CCCNNC(=O)c1ccc(CNC(=O)/C=C/c2ccccc2)cc1`, the growth is 30.5% [2.5 µM].
With `Cc1csc(Nc2nc(-c3cccc(Cl)c3)nc(C(Cl)(Cl)Cl)n2)n1` the figure was 83.1%.
Turning to `CC1=C(C(=O)c2ccccc2)C(c2ccc3c(c2)OCO3)NC(=S)N1` (stereo not given), the growth is 46.1%.
Next, `CC1(C)CC[C@]2(CO)CC[C@]3(C)C(=CC[C@@H]4[C@@]5(C)CCNCC(C)(C)[C@@H]5CC[C@]43C)[C@@H]2C1`: 95%; `Nc1nc(N)c2c(n1)NC(c1ccc3c(c1)OCO3)CC(c1cccc(Nc3ccncc3)c1)=N2` (stereo not given): 79.7%.
With `C#Cc1cccc(Nc2nc(Cl)nc3cc(NC(=O)CCl)ccc23)c1` the figure was -59.8% (active); with `Cc1nn(-c2ccccc2)c(Oc2ccccc2)c1/C=N/NC(=O)Cn1c(=O)sc2ccccc21`, 54.4%; with `CCCS(=O)(=O)Nc1cccc(Nc2ncnc3cc(NC(=O)CCl)ccc23)c1Cl`, -52.6% (active).
Next, `CNC(=O)c1cc(Oc2cccc3nc(NC(=O)Nc4ccc(F)cc4F)ccc23)ccn1`: 35%; `O=C(Nc1ccccc1CNc1nc(Nc2ccc(OCCN3CCCC3)cc2)ncc1Cl)NC1CCCCC1`: 88.1%; `C#Cc1cccc(Nc2ncnc3ccc(-c4cnc(Cl)c(NS(C)(=O)=O)c4)cc23)c1`: -55.8% (active).
Take `COc1ccc(N/N=C/c2ccc3c(c2)Sc2ccccc2N3C)cc1`: the growth was 55.8%.
`O=C(Oc1ccccc1)c1cc(O)c(O)c(O)c1`: the growth was 76%.
Next, `COc1cc(C(=O)/C=C/c2c(-c3cccs3)nc3sc(C)cn23)cc(OC)c1OC`: 9.6% (active); `COc1cc2c(c(OC)c1OC)C(=O)CC(c1cccc(C(=O)Nc3ccc(Br)cc3)c1)O2` (stereo not given): 67.4%; `O=C1/C(=C/c2cccc(Br)c2)COc2ccc(O)c(O)c21`: -44.1% (active).
Next, `CCOC(=O)c1c(C)nc2c(c1N)C(=O)C(=O)N2CCc1ccc(OC)c(OC)c1`: 74%.
Regarding `CC(CN)[C@@H]1CC[C@]2(CO)CC[C@]3(C)[C@H](CC[C@@H]4[C@@]5(C)CCC(NCCO)C(C)(C)[C@@H]5CC[C@]43C)[C@@H]12` (stereo not given in full), the growth was 71.4%.
Turning to `COc1ccccc1/C=C/C1=C(C)CCC(c2ccccc2OC)C1C` (stereo not given), the growth is -48.7% (active).
Next, `O=C(Nc1ncc(Cc2ccccc2)s1)c1ccc2c(c1)OCCO2`: 23.4%.
Next, `O=C1CC2C=CCN2C=C1NC(=O)c1ccccc1` (stereo not given): 106%; `c1ccc(-c2nc(N3CCNCC3)c3oc(-c4ccccc4)nc3n2)cc1`: -88.8% (active).
As to `COc1ccc(C2=C/C(=C\c3ccccc3O)C(=O)N2Cc2ccccc2)cc1`, the growth was 77.5%.
